Composite z-score data for 39 compounds are collected here from PubChem BioAssay.

Several values for one entry are separate records, joined by “and”; a condition that tells them apart may be missing. Equal entries are not always repeated.

Sequence of Albumin (Bos taurus) (P02769 whole entry, looked up): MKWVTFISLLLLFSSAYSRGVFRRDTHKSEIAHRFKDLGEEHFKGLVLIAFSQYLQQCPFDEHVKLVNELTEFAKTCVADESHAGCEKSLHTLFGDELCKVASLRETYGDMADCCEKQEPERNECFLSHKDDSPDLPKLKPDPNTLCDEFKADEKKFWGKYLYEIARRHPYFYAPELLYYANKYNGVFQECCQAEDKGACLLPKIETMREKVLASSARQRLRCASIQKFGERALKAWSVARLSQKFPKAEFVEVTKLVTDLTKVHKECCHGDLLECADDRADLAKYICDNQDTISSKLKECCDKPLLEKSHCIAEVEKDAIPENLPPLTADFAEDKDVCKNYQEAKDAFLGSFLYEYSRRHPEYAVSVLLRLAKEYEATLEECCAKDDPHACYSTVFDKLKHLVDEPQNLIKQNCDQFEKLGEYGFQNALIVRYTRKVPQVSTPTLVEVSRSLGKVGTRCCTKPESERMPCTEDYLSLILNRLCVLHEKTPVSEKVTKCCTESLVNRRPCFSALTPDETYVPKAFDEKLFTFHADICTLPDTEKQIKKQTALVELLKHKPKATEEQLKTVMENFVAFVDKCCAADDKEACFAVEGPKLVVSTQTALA

The assay addresses Albumin (Bos taurus) (UniProt P02769). The experiment in a line: compounds binding labelled BSA control protein – biochemical, small-molecule microarray, Alexa647 label, 635/667 nm fluorescence, artefact control for SMM control protein annotation, profiling panel (AID 1118).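 Note: score merges 667 nm emission intensity and signal-to-noise per printed compound spot.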 The settings on record: BSA-A647 binding, fluorescence 635 nm, higher = more signal.
As for `C=CCN(C(=O)C(c1cccs1)N(C(=O)/C=C\C(=O)O)c1ccc(CCO)cc1)c1ccc(OC)cc1` (centres undefined), the composite z-score was 0.254 and -1.1.

As to `CO[C@@H]1COC(=O)CC=C[C@H](C)COC(=O)[C@H](C)NC(=O)CC=C[C@H]1C`, the composite z-score was -1.02. As for `CCOC(=O)c1ccc(NC(=O)O[C@H]2[C@H](OC(=O)Nc3ccccc3)[C@@H](OC(=O)Nc3ccccc3)[C@@H](OC)O[C@@H]2CO)cc1`, the composite z-score was 0.905 and 0.893. The same measure for `COC(=O)C1=C(C)N(Cc2ccccc2)C2=C(C(=O)c3ccccc3)[C@H](c3ccccc3)[C@@](O)(C(=O)OC)C(=O)N2[C@@H]1c1ccccc1`: 0.388 and 0.0897; for `C[C@@]1([C@@H](NC(=O)Cc2ccccc2)c2ccc(-c3ccccc3)cc2)C[C@H]1C1CCCCC1`: 0.895 and 0.715 and 0.978.

For `CC(CO)N1C(=O)[C@@H]2C3C(=O)OCCC=C[C@H]3OC23C=CCN(CCN2CCOCC2)C(=O)[C@@H]13` (some centres undefined), the composite z-score is 0.417 and -0.264. For `C=C[C@H](C)[C@H](O)c1ccc(O)c2ccccc12`, the composite z-score was -0.401 and 0.473. For `C=CCN(CCCC)C(=O)C(c1cccs1)N(C(=O)/C=C\C(=O)O)c1c(Cl)cccc1CO` (centres undefined), the composite z-score is -0.854 and -0.198. The compound `C#CCCCON=C1C[C@@H](O)[C@@H](O)[C@@H]2[C@@H]3C(=O)N(C4CCCCC4)C(=O)[C@@H]3CC[C@H]12` returned a composite z-score of 0.691. The figure for `Cc1ccc(S(=O)(=O)N[C@H]2COC(=O)[C@@H](C)COC(=O)[C@H](C)NC(=O)CC=C[C@H]2C)cc1` is -0.965; for `C=CCN(C(=O)C1N(CCOCCO)C(=O)C2C(C(=O)O)C3C=CC21O3)C(C)(C)C` (centres undefined) it is 0.106 and -0.502; for `C=CCN(CCCC)C(=O)C1N(CCOCCO)C(=O)C2C(C(=O)O)C3C=CC21O3` (centres undefined) it is -0.994 and -2.32. Compound `COc1ccc(COC(=O)NN=C2C[C@@H](O)[C@@H](O)[C@@H]3[C@@H]4C(=O)N(C(C)(C)C)C(=O)[C@@H]4CC[C@H]23)cc1` registered a composite z-score of 0.682.

As for `COC(=O)C1=C2N(Cc3ccccc3)C(C)=C(C(=O)OC)[C@@H](c3ccccc3)N2C(=O)[C@](O)(C(=O)OC)C1`, the composite z-score is 0.514 and -0.0136. The figure for `C[N+](C)(C)CCCCNC(=O)[C@@H]1C[C@@H]2C(=O)N[C@@H](CCCC[N+](C)(C)C)C(=O)N2[C@@H]1c1cccc(OCCO)c1` is -0.916 and -0.121.

Take `C[C@@H]1CC[C@H]2C(=O)N3[C@@H](CC[C@@H](C)[C@@H]3c3ccc(-c4ccco4)cc3)C(=O)N2[C@H]1c1ccc(-c2ccco2)cc1`: the composite z-score was 0.346 and -0.391. The same measure for `C=CCN(Cc1ccccc1)C(=O)C1N(c2ccc(CCO)cc2)C(=O)C2C(C(=O)O)C3C=CC21O3` (centres undefined): -1.88 and -0.419; for `CC(C)N1CC=CC23O[C@@H]4C=CCCOC(=O)C4[C@H]2C(=O)N(C(C)CO)[C@@H]3C1=O` (some centres undefined): -0.579 and 0.131. The same measure for `CC(C)C(=O)N[C@@H]1CCCN1C(=O)C=Cc1ccccc1`: -0.0317; for `CO[C@@H]1COC(=O)[C@H](Cc2ccccc2)NC(=O)CC=C[C@@H](C)[C@H](OC)COC(=O)[C@@H](C)NC(=O)CC=C[C@H]1C`: -1.24 and 0.871.

In the case of `COC(=O)[C@@]1(Cc2ccc(OC)cc2)[C@H]2c3cc(C(=O)N(C)C)n(Cc4ccc(O)c(OC)c4)c3C[C@H]2CN1C(=O)c1ccccc1`, the composite z-score is 1.03 and 0.843. The figure for `C=CCN(CCCCC)C(=O)C1N(CCCCCCO)C(=O)C2C(C(=O)O)C3C=CC21O3` (centres undefined) is -1.03 and 0.785.

Consider `O=c1n(-c2ccccc2)c(=O)n2n1CC[C@@H]1C(=NOC[C@@H](O)COCc3ccco3)[C@H]3O[C@H]3[C@@H](O)[C@@H]12`, for which the composite z-score was -0.73 and 0.143. For the compound `CCOC(=O)NN=C1C[C@@H](O)[C@@H](O)[C@@H]2[C@@H]3C(=O)N(Cc4ccc5c(c4)OCO5)C(=O)[C@@H]3CC[C@@H]12`, the composite z-score stood at 0.397. The figure for `CCCCCN1CC=CC23O[C@@H]4C=CCCOC(=O)C4[C@H]2C(=O)N(C(C)CO)[C@@H]3C1=O` (some centres undefined) is 0.345 and -0.098; for `C=C[C@H](OC)[C@@H](O)c1ccc(OCCO)cc1` it is -1.69 and -0.599. On to `CCCCN1CC=CC23O[C@@H]4C=CCCOC(=O)C4[C@H]2C(=O)N(C(C)CO)[C@@H]3C1=O` (some centres undefined), for which the composite z-score was -0.12 and -0.441. The figure for `C=CCN(CCCCC)C(=O)C1N(CCOCCO)C(=O)C2C(C(=O)O)C3C=CC21O3` (centres undefined) is 0.92 and -1.47; for `C=CCN(CCCCC)C(=O)C(c1cccs1)N(C(=O)/C=C\C(=O)O)c1ccc(CCO)cc1` (centres undefined) it is 0.516 and -0.0786. The figure for `O=C1NC(=O)C2C1C=CC(C(O)c1ccc([N+](=O)[O-])cc1)N2Nc1ccc(Cl)cc1Cl` (centres undefined) is 0.933 and 0.732; for `COC(=O)[C@@]1(Cc2ccccc2)[C@H]2c3cc(C(=O)N(C)C)n(C[C@H](O)CO)c3C[C@H]2CN1C(=O)c1ccccc1` it is 0.4 and 1.14. The same measure for `CO[C@H]1COC(=O)CC=C[C@@H](C)COC(=O)[C@H](CCSC)NC(=O)CC=C[C@@H]1C`: -1.57 and -1.06; for `C=CC[C@@H](O)c1ccc(O)c2ccccc12`: -0.0028 and -0.264. Take `CCOC(=O)C[C@H]1[C@H](OC(=O)c2ccccc2-c2ccccc2)[C@@H](NC(=O)Cc2ccc(OC)cc2)c2cc(OCCCO)ccc2N1C(=O)c1ccc2ccccc2n1`: the composite z-score is 0.0759 and 0.46. The same measure for `CN1C(=O)C2CC=C([C@H]3Oc4ccccc4S(=O)(=O)N4CCC[C@@H]34)CC2C1=O` (some centres undefined): -0.75 and -0.505; for `C[N+](C)(C)CCCCNC(=O)[C@H]1C[C@H]2C(=O)N[C@@H](CCCC[N+](C)(C)C)C(=O)N2[C@H]1c1ccc(O)cc1`: -0.839 and -1.32; for `C=CCN(Cc1ccccc1)C(=O)C1N(c2c(Cl)cccc2CO)C(=O)C2C(C(=O)O)C3C=CC21O3` (centres undefined): -1.52 and -0.682.

The compound `O=C1[C@H]2[C@H]3[C@H](O)[C@H](O)CC(=NOCc4ccccc4)[C@H]3CC[C@H]2C(=O)N1Cc1ccccc1` came in with a composite z-score of 0.273. The figure for `COC(=O)[C@@]1(Cc2ccc(F)cc2)[C@H]2c3cc(C(=O)N4CCCC4)n(Cc4c(CO)[nH]cc(C)c4=O)c3C[C@H]2CN1C(=O)c1ccccc1` is 1.07 and 0.247.
